# From PubChem BioAssay (EPA / NIEHS)
# “And” between values parts separate entries of the source, which are not always exact repeats. Identical values can stand only once. Records with an inconclusive call do not appear. The source made the active and inactive calls. Rule for the calls, unless noted: active = hit-call score of the fitted dose curve at least 0.9, where 1 is the maximum; inconclusive = response in the unintended direction; inactive = score below 0.9.
# What was measured:
# [1] = read-out: X-box binding protein 1 (XBP1), XBP1 (gene 7494); test: LTEA_HepaRG_XBP1: Life Technologies and Expression Analysis (LTEA) Assay for X-box binding protein 1 (XBP1) using HepaRG (AID 2283540; active = hit-call score of the fitted dose curve at least 0.9, where 1 is the maximum; inactive = score below 0.9); details: mRNA level, 48 h; actives raise or lower the signal
# Method in brief: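 Transcript levels of XBP1, measured by qRT-PCR and normalised to three housekeeping genes, were fitted bidirectionally relative to 0.5% DMSO controls. Human HepaRG cells received eight-point half-log dilutions from 100 uM for 48 h.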
# [2] = LTEA_HepaRG_LDH_cytotoxicity: Cytotoxicity Assessment in the Life Technologies and Expression Analysis (LTEA) Assay (AID 2283563);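 for AC50: LDH activity released into spent culture medium as a marker of cell death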
# Method in brief: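 Cells were thawed and plated for 48 h. Medium was then replaced with serum-free induction medium. Chemicals (8 half-log points, maximum 100 uM, 0.5% DMSO) were added in duplicate for 48 h, after which spent medium was assayed for LDH.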
# [3] = TOX21_p53_BLA_p2_viability: Viability Assessment in the Tox21 HCT-116 p53 Agonism Beta-lactamase Assay, Phase 2 (AID 2283591);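 note: compound exposure lasted 16 h at 37 °C; actives lower the ATP signal meaning cytotoxicity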
# Method in brief: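 HCT-116 p53-bla cells (4000/well) rested 5 h at 37C, then received compounds in DMSO (217-fold dilution) for 16 h at 37C, 5% CO2. After the CCF4 read, CellTiter-Glo was added; ATP luminescence was read after 30 min at room temperature.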
# [4] = biological target: Cellular tumor antigen p53 (Homo sapiens) (UniProt P04637); test: TOX21_p53_BLA_p2_ratio: Tox21 HCT-116 p53 Agonism Beta-lactamase Assay, Ratio, Phase 2 (AID 2283592)
# Method in brief: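 Plated HCT116 p53-bla cells (4000/well) received compound after 5 h, then 16 h at 37C/5% CO2. CCF4-AM added, 2 h RT. Ratio of 460 to 530 nm emission taken as the p53 reporter signal.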
# [5] = biological target: Cellular tumor antigen p53 (Homo sapiens) (UniProt P04637); test: TOX21_p53_BLA_p3_ratio: Tox21 HCT-116 p53 Agonism Beta-lactamase Assay, Ratio, Phase 3 (AID 2283596)
# Method in brief: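 Cells were seeded at 4000/well, rested 5 h at 37C, then dosed with DMSO compound solutions (217-fold dilution) for 16 h. CCF4-AM substrate was loaded for 2 h at room temperature, and the 460/530 nm emission ratio was fitted for gain of signal versus DMSO.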
# [6] = TOX21_p53_BLA_p4_viability: Viability Assessment in the Tox21 HCT-116 p53 Agonism Beta-lactamase Assay, Phase 4 (AID 2283597);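 note: hits lower the luminescence signal meaning cytotoxicity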
# Method in brief: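 Readout: ATP luminescence (CellTiter-Glo), measured 30 min after reagent addition at RT. The reagent followed a 2 h CCF4-AM incubation, and the cells had been exposed to compound for 16 h at 37C.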
# [7] = TOX21_p53_BLA_p5_viability: Viability Assessment in the Tox21 HCT-116 p53 Agonism Beta-lactamase Assay, Phase 5 (AID 2283600)
# Method in brief: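 Workflow: seed 4000 cells per well, wait 5 h, add compounds (DMSO, 217-fold dilution), incubate 16 h, load CCF4-AM 2 h, add CellTiter-Glo, read luminescence after 30 min.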
# [8] = biological target: Cellular tumor antigen p53 (Homo sapiens) (UniProt P04637); test: TOX21_p53_BLA_p4_ratio: Tox21 HCT-116 p53 Agonism Beta-lactamase Assay, Ratio, Phase 4 (AID 2283601)
# Method in brief: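 HCT116 cells carrying an inducible beta-lactamase reporter were plated at 4000 cells/well, rested 5 h, then exposed to compounds in DMSO (217-fold dilution) for 16 h at 37C. CCF4-AM substrate was loaded 2 h at room temperature; 460/530 nm emission ratio scored gain-of-signal versus DMSO.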
# [9] = Tanguay_ZF_120hpf_YSE_legacy: (Legacy) Oregon State University Tanguay Lab 120 Hour Post-fertilization zebrafish Assay for Yolk Sac Edema (AID 2283634);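 for AC50: actives raise the incidence of yolk sac edema above the DMSO baseline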
# Method in brief: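 Dechorionate (pronase, 4 hpf) → place one 6 hpf embryo per well → static compound exposure, sealed and foil-covered, 28C, to 120 hpf → record yolk sac edema as present or absent. Final DMSO 0.64%.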
# [10] = Tanguay_ZF_120hpf_AXIS_legacy: (Legacy) Oregon State University Tanguay Lab 120 Hour Post-fertilization zebrafish Assay for Body Axis Malformation (AID 2283635);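 for AC50: potency for an increased fraction of larvae scored with body axis malformation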
# Method in brief: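 Chorion is removed with pronase at 4 hpf, then single 6 hpf embryos are dosed (final DMSO 0.64%) and held statically at 28C in sealed, foil-covered plates. At 120 hpf body axis malformation is recorded as present or absent.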
# [11] = Tanguay_ZF_120hpf_EYE_legacy: (Legacy) Oregon State University Tanguay Lab 120 Hour Post-fertilization zebrafish Assay for Eye Malformation (AID 2283636);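 note: binary presence or absence of eye malformation scored by brightfield in 120 hpf larvae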
# Method in brief: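 Static waterborne exposure of dechorionated zebrafish embryos (strain Tropical 5D), 6 to 120 hpf, sealed plates at 28C, 0.64% DMSO vehicle. Eye malformation is scored as a binary endpoint, with gain of signal analysed relative to DMSO.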
# [12] = Tanguay_ZF_120hpf_SNOU_legacy: (Legacy) Oregon State University Tanguay Lab 120 Hour Post-fertilization zebrafish Assay for Snout Malformation (AID 2283637)
# Method in brief: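 Dechorionated zebrafish, individually housed from 6 hpf in covered, sealed wells at 28C with 0.64% DMSO vehicle, were examined at 120 hpf for snout malformation. Responses were binary and analysed positive-direction relative to DMSO.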
# [13] = Tanguay_ZF_120hpf_JAW_legacy: (Legacy) Oregon State University Tanguay Lab 120 Hour Post-fertilization zebrafish Assay for Jaw Malformation (AID 2283638);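 for AC50: active means more embryos with jaw malformation than DMSO controls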
# Method in brief: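 Steps: dechorionate 4 hpf embryos (pronase); plate 1/well at 6 hpf; add test chemical, 0.64% DMSO final; seal, cover, hold at 28C statically to 120 hpf; score jaw defect presence/absence microscopically. Dead embryos not scored.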
# [14] = Tanguay_ZF_120hpf_OTIC_legacy: (Legacy) Oregon State University Tanguay Lab 120 Hour Post-fertilization zebrafish Assay for Otic Vesicle Malformation (AID 2283639)
# Method in brief: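 Binary scoring of otic vesicle defects at 120 hpf in zebrafish (Tropical 5D) held under static exposure at 28C, sealed and shaded, with final DMSO 0.64%. Embryos dying by 24 or 120 hpf excluded; fitted positively against DMSO.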
# [15] = Tanguay_ZF_120hpf_PE_legacy: (Legacy) Oregon State University Tanguay Lab 120 Hour Post-fertilization zebrafish Assay for Pericardial Edema (AID 2283640);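 for AC50: potency for increased incidence of pericardial edema versus DMSO baseline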
# Method in brief: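 Embryos from wild-type 5D adults were staged, then dosed in 0.64% DMSO. They were kept sealed in the dark at 28C until 120 hpf. Pericardial edema was then recorded as present or absent.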
# [16] = ATG_XTT_Cytotoxicity: Cytotoxicity Assessment in the Attagene TRANS-FACTORIAL HepG2 Assay (AID 2283584)
# Method in brief: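 Cells: human HepG2, transiently transfected with MRTU reporter constructs. Exposure 24 h. Readout: XTT, cell number. Baseline/neg ctrl DMSO; loss-of-signal scored.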
# [17] = TOX21_p53_BLA_p3_viability: Viability Assessment in the Tox21 HCT-116 p53 Agonism Beta-lactamase Assay, Phase 3 (AID 2283593);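 note: cells exposed to compound for 16 h before reading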
# Method in brief: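 HCT-116 cells (4000/well) rested 5 h at 37C, then got DMSO compounds by pin tool (217-fold dilution) for 16 h at 37C, 5% CO2. After the bla read, CellTiter-Glo was added and luminescence read at 30 min, room temperature.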
# [18] = Tanguay_ZF_120hpf_MORT_legacy: (Legacy) Oregon State University Tanguay Lab 120 Hour Post-fertilization zebrafish Assay for Mortality (AID 2283633);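 for AC50: fitted as increase in binary mortality versus DMSO negative control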
# Method in brief: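 5D WT zebrafish, chorion removed 4 hpf; 1 embryo/well from 6 hpf; static exposure to 120 hpf, 28C, dark, sealed. Final DMSO 0.64%. Readout: binary mortality, brightfield, 24 + 120 hpf; DMSO as negative control.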
# [19] = Tanguay_ZF_120hpf_BRAI_legacy: (Legacy) Oregon State University Tanguay Lab 120 Hour Post-fertilization zebrafish Assay for Brain Malformation (AID 2283641)
# Method in brief: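 Wild-type 5D larvae, static waterborne exposure to 120 hpf, 28C, 0.64% v/v DMSO. Brightfield scoring of brain defects, binary; dead embryos excluded. Positive ctrl 5uM trimethyltin chloride.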
# [20] = biological target: Cellular tumor antigen p53 (Homo sapiens) (UniProt P04637); test: TOX21_p53_BLA_p5_ratio: Tox21 HCT-116 p53 Agonism Beta-lactamase Assay, Ratio, Phase 5 (AID 2283599)
# Method in brief: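 HCT-116 cells carrying a p53-inducible beta-lactamase reporter were seeded at 4000 cells/well and dosed after 5 h with compound in DMSO (217-fold dilution). After 16 h at 37C, CCF4-AM substrate was added for 2 h, and the 460/530 nm emission ratio was scored as gain-of-signal versus DMSO.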
# Cellular tumor antigen p53 (Homo sapiens), sequence (P04637 whole entry, looked up): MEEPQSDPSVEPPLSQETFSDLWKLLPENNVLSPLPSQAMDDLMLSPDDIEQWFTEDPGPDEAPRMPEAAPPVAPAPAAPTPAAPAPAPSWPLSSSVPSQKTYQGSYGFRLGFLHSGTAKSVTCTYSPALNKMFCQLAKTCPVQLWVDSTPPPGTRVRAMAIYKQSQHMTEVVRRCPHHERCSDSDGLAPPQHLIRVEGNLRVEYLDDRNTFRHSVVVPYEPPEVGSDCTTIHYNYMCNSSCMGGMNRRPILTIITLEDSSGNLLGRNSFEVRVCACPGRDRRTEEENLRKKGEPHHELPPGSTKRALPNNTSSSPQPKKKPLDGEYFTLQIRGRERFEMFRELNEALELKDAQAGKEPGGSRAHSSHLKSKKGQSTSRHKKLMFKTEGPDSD
smiles,measurement,setting,value
OCCCBr,outcome,[1],inactive
same,outcome,[2],inactive
same,outcome,[3],inactive
same,outcome,[4],inactive
same,outcome,[5],inactive
same,outcome,[6],inactive
same,outcome,[7],inactive
same,outcome,[8],inactive
same,outcome,[9],inactive
same,outcome,[10],inactive
same,outcome,[11],inactive
same,outcome,[12],inactive
same,outcome,[13],inactive
same,outcome,[14],inactive
same,outcome,[15],inactive
CC(C)N(Cc1ccccc1)C(=O)C(C)(C)C,outcome,[2],inactive
same,outcome,[16],inactive
same,outcome,[17],inactive
same,outcome,[5],inactive
same,outcome,[8],inactive
same,outcome,[18],inactive
same,outcome,[9],inactive
same,outcome,[10],inactive
same,outcome,[11],inactive
same,outcome,[12],inactive
same,outcome,[13],inactive
same,outcome,[14],inactive
same,outcome,[15],inactive
CCOC(=O)[C@]1(c2ccccc2)Oc2ccccc2[C@@H]1N,outcome,[1],inactive
same,AC50,[2],77.6 µM (active)
same,outcome,[18],inactive
same,outcome,[9],inactive
same,outcome,[10],inactive
same,outcome,[11],inactive
same,outcome,[12],inactive
same,outcome,[13],inactive
same,outcome,[14],inactive
same,outcome,[15],inactive
OCCOCCO,outcome,[1],inactive
same,outcome,[2],inactive
same,outcome,[9],inactive
same,outcome,[10],inactive
same,outcome,[11],inactive
same,outcome,[12],inactive
same,outcome,[13],inactive
same,outcome,[14],inactive
same,outcome,[15],inactive
CCNS(=O)(=O)C(F)(F)C(F)(F)C(F)(F)C(F)(F)C(F)(F)C(F)(F)C(F)(F)C(F)(F)F,AC50,[1],48.2 µM (active)
same,outcome,[2],inactive
same,AC50,[9],43 µM (active)
same,AC50,[10],55.9 µM (active)
same,AC50,[11],53.6 µM (active)
same,AC50,[12],54.9 µM (active)
same,AC50,[13],41.5 µM (active)
same,AC50,[14],46.9 µM (active)
same,AC50,[15],53.8 µM (active)
C[C@]12C=CC3=C4CCC(=O)C=C4CC[C@H]3[C@@H]1CC[C@@H]2O,AC50,[1],72.4 µM (active)
same,outcome,[2],inactive
same,outcome,[18],inactive
same,AC50,[9],48.8 µM (active)
same,AC50,[11],27.1 µM (active)
same,AC50,[12],43.3 µM (active)
same,AC50,[13],30.5 µM (active)
same,outcome,[14],inactive
same,AC50,[15],29.9 µM (active)
OCCCl,outcome,[1],inactive
same,outcome,[2],inactive
same,outcome,[4],inactive
same,outcome,[17],inactive
same,outcome,[5],inactive
same,outcome,[18],inactive
same,outcome,[9],inactive
same,outcome,[10],inactive
same,outcome,[11],inactive
same,outcome,[12],inactive
same,outcome,[13],inactive
same,outcome,[14],inactive
same,outcome,[15],inactive
same,outcome,[19],inactive
CCOc1cccc(C2(N3CCN(c4ccccc4)CC3)CCC(C)CC2)c1 (configuration not stated),outcome,[1],inactive
same,outcome,[2],inactive
same,outcome,[5],inactive
same,outcome,[9],inactive
same,outcome,[10],inactive
same,outcome,[11],inactive
same,outcome,[12],inactive
same,outcome,[13],inactive
same,outcome,[14],inactive
same,outcome,[15],inactive
CC(C)(OOC(C)(C)c1ccccc1)c1ccccc1,outcome,[1],inactive
same,outcome,[2],inactive
same,outcome,[4],inactive
same,outcome,[17],inactive
same,outcome,[6],inactive
same,outcome,[7],inactive
same,outcome,[8],inactive
same,outcome,[18],inactive
same,outcome,[9],inactive
same,outcome,[10],inactive
same,outcome,[11],inactive
same,outcome,[12],inactive
same,outcome,[13],inactive
same,outcome,[14],inactive
same,outcome,[15],inactive
c1ccc2c(c1)-c1cccc3cccc-2c13,outcome,[1],inactive
same,outcome,[3],inactive
same,outcome,[4],inactive
same,outcome,[5],inactive
same,outcome,[6],inactive
same,outcome,[20],inactive
same,outcome,[8],inactive
same,outcome,[9],inactive
same,outcome,[10],inactive
same,outcome,[19],inactive
[Cl-].[Cl-].[Hg+2],outcome,[1],inactive
same,AC50,[3],34.8 µM (active) and 7.78 µM (active) and 16.4 µM (active)
same,AC50,[6],32.1 µM (active) and 9.76 µM (active) and 12 µM (active)
same,AC50,[7],85.2 µM (active) and 19 µM (active) and 18.5 µM (active)
same,AC50,[18],2.7 µM (active)
same,AC50,[9],4.25 µM (active)
same,AC50,[10],3.84 µM (active)
same,AC50,[11],1.05 µM (active)
same,AC50,[12],3.82 µM (active)
same,AC50,[13],3.12 µM (active)
same,AC50,[14],3.86 µM (active)
same,AC50,[15],3.82 µM (active)
same,AC50,[19],1.22 µM (active)
